Consider 13 molecules from PubChem BioAssay (Tox21).

Several values for one entry are separate records, joined by “and”; a condition that tells them apart may be missing. Identical values can stand only once. Records with an inconclusive call do not appear. More than one record can exist for a structure, and the calls need not agree. Activity calls are given as the source filed them. Unless noted, calls follow the shape of the dose curve; as a rule, active = well fitted curve in the direction sought with a large enough effect in the repeat runs; inconclusive = weak or mixed curves; inactive = no such curve, though single readings can be large; an effect the other way counts as inactive or inconclusive.

A short description of assay [1]: qHTS assay to identify small molecule agonists of the hypoxia (HIF-1) signaling pathway - cell viability counter screen (AID 1224844; calls by dose curve; also: nearly all actives have a fitted effect of over 50% in size). The procedure, abridged:
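HRE-bla ME-180 cells, 2,000/well in 0.5% dialyzed FBS medium, treated 17 h at 37C with compounds. Viability read in the same wells as the bla reporter, by CellTiter-Glo luminescence after 30 min at room temperature.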
(In qHTS, concentration-response curves come from the screen itself.)

Assay [2] is described as follows: qHTS assay to identify small molecule agonists of H2AX (AID 1224845; active = well fitted activation curve with a large enough effect in the signal ratio in the repeat runs, not every such curve was filed as active; the % refers to the signal ratio). A digest of the protocol:
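Phospho-H2AX Ser139 measured by HTRF (ex 320 nm; em 665 and 620 nm) after 24 hr antibody incubation. Compounds, 15 concentrations, 0.76% DMSO, were applied to CHO-K1 cells for 3hr at 37C before lysis.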

A short description of assay [3]: qHTS assay to identify small molecule agonists of the hypoxia (HIF-1) signaling pathway (AID 1224846; active = well fitted activation curve with a large enough effect in the signal ratio in the repeat runs, not every such curve was filed as active; the % refers to the signal ratio). A digest of the protocol: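 HRE-bla ME-180 beta-lactamase reporter cells in medium with 0.5% dialyzed FBS, pre-incubated 5 h then exposed to compounds 17 h at 37C, 5% CO2; reporter induction read with CCF4-AM FRET substrate.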
Assay [4] can be described thus: qHTS assay to identify small molecule agonists of H2AX - cell viability counter screen (AID 1224847; calls by dose curve; also: top concentration of the series differs between compounds; nearly all actives have a fitted effect of over 30% in size). A digest of the protocol:
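Wild-type CHO-K1 cells (10% FBS medium) were plated overnight at 37C, exposed to compounds at 15 concentrations for 3 hr at 37C (0.76% DMSO final), and viability was read as CellTiter-Glo luminescence after 30 min at room temperature.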

Assay [5] is described as follows: qHTS assay to identify small molecule agonists of the estrogen related receptor (ERR) signaling pathway from Tox21 library (AID 1224849; calls by dose curve; also: nearly all actives have a fitted effect of over 15% in size). A digest of the protocol:
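ERR reporter cells (NTP line) pre-incubated 6 hours at 37 C, then exposed to compounds for 18 hours at 37 C. ONE-Glo luciferase luminescence was read after 30 minutes at room temperature.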

The nature of assay [6]: qHTS RealTime-Glo MT Cell Viability Assay in HepG2 cells - 24 hour (AID 1224867). Also: nearly all actives have a fitted effect of over 50% in size. The procedure, abridged:
(§1)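 qHTS, HepG2, 600 cells/well, RealTime-Glo (NanoLuc + prosubstrate) added with cells; 5 h preincubation; DMSO compound addition; 37 C; luminescence at 0/8/16/24/32/40 h.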

Assay [7] can be described thus: qHTS RealTime-Glo MT Cell Viability Assay in HEK293 cells - 32 hour (AID 1224868). Also: top concentration of the series differs between compounds; nearly all actives have a fitted effect of over 50% in size. The procedure, abridged: (§2)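 Assay medium contained NanoLuc luciferase plus cell-permeant prosubstrate, added with HEK293 cells at 600 cells/well. After 5 h at 37 C/5% CO2 compounds were added; plates stayed at 37 C for 40 h with serial luminescence reads.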
Assay [8] in a line: A CellTox Green Cytotoxicity Assay to monitor cytotoxicity in HEK293 cells - 0 hour (AID 1224869). Also: nearly all actives have a fitted effect of over 50% in size. The procedure, abridged: (§3)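 HEK293 cells, 600/well, were preincubated 5 hours and then exposed to compounds at 37 C for up to 40 hours. A cell-impermeant cyanine dye staining dead-cell DNA was read by fluorescence at 0, 8, 16, 24, 32 and 40 h time points.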
Assay [9] in a line: qHTS RealTime-Glo MT Cell Viability Assay in HepG2 cells - 40 hour (AID 1224870). Also: nearly all actives have a fitted effect of over 50% in size. A digest of the protocol:
(§4)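 Real-time viability: cells seeded at 600 per well together with NanoLuc and cell-permeant prosubstrate, compounds added after 5 h incubation. Luminescence tracked at 0, 8, 16, 24, 32 and 40 h of exposure.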

Assay [10] is described as follows: A CellTox Green Cytotoxicity Assay to monitor cytotoxicity in HEK293 cells - 40 hour (AID 1224871). Also: nearly all actives have a fitted effect of over 45% in size. Also: potency is read from the fitted curve at half-maximal effect. The procedure, abridged: as §3
A short description of assay [11]: qHTS RealTime-Glo MT Cell Viability Assay in HEK293 cells - 16 hour (AID 1224872). A digest of the protocol: as §2
A short description of assay [12]: qHTS RealTime-Glo MT Cell Viability Assay in HepG2 cells - 8 hour (AID 1224873). Also: nearly all actives have a fitted effect of over 55% in size. A digest of the protocol: as §4
Assay [13] in a line: qHTS RealTime-Glo MT Cell Viability Assay in HEK293 cells - 40 hour (AID 1224874). Also: nearly all actives have a fitted effect of over 50% in size. The conditions noted are these: RealTime-Glo luminescence; max response: stronger effect = lower value. A digest of the protocol:
(§5)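 600 cells/well were plated with the nonlytic NanoLuc/prosubstrate reagent, pre-incubated 5 h, then given 23 nL of compound in DMSO. Incubation at 37 C for 40 h, with luminescence from viable-cell-reduced substrate read repeatedly from 0 h.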

Assay [14] in a line: A CellTox Green Cytotoxicity Assay to monitor cytotoxicity in HEK293 cells - 24 hour (AID 1224875). Also: series mostly up to about 77 µM; nearly all actives have a fitted effect of over 45% in size. The procedure, abridged: as §3
Assay [15] in a line: A CellTox Green Cytotoxicity Assay to monitor cytotoxicity in HepG2 cells - 16 hour (AID 1224876). Also: nearly all actives have a fitted effect of over 45% in size. The procedure, abridged: (§6)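 HepG2 cells, 600/well, preincubated 5 h with CellTox Green dye, then exposed to Tox21 compounds in DMSO at 37 C for up to 40 h. Dead-cell DNA fluorescence read at the indicated time point.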
The nature of assay [16]: qHTS RealTime-Glo MT Cell Viability Assay in HepG2 cells - 32 hour (AID 1224877). Also: nearly all actives have a fitted effect of over 55% in size. A digest of the protocol: as §1
A short description of assay [17]: A CellTox Green Cytotoxicity Assay to monitor cytotoxicity in HepG2 cells - 24 hour (AID 1224878). Also: nearly all actives have a fitted effect of over 45% in size. A digest of the protocol:
as §6

Assay [18] in a line: A CellTox Green Cytotoxicity Assay to monitor cytotoxicity in HepG2 cells - 40 hour (AID 1224879). Also: nearly all actives have a fitted effect of over 40% in size. The procedure, abridged: as §6
Assay [19] can be described thus: qHTS RealTime-Glo MT Cell Viability Assay in HEK293 cells - 0 hour (AID 1224880). A digest of the protocol:
as §5

Assay [20] addresses Thyrotropin receptor (Homo sapiens) (UniProt P16473). The experiment in a line: qHTS assay to identify small molecule agonists of the thyroid stimulating hormone receptor (TSHR) signaling pathway (AID 1224843; calls by dose curve; also: nearly all actives have a fitted effect of over 45% in size). A digest of the protocol: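 HEK293 cells stably bearing the thyrotropin receptor were plated at 800 cells/well and challenged with compound (30 min, RT). Accumulated cAMP was quantified via cAMP-d2 competing for cryptate-tagged antibody.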
% is scaled to controls: 0 for no effect and ±100 for the full control effect.

Chain of Thyrotropin receptor (Homo sapiens) (P16473 whole entry, looked up): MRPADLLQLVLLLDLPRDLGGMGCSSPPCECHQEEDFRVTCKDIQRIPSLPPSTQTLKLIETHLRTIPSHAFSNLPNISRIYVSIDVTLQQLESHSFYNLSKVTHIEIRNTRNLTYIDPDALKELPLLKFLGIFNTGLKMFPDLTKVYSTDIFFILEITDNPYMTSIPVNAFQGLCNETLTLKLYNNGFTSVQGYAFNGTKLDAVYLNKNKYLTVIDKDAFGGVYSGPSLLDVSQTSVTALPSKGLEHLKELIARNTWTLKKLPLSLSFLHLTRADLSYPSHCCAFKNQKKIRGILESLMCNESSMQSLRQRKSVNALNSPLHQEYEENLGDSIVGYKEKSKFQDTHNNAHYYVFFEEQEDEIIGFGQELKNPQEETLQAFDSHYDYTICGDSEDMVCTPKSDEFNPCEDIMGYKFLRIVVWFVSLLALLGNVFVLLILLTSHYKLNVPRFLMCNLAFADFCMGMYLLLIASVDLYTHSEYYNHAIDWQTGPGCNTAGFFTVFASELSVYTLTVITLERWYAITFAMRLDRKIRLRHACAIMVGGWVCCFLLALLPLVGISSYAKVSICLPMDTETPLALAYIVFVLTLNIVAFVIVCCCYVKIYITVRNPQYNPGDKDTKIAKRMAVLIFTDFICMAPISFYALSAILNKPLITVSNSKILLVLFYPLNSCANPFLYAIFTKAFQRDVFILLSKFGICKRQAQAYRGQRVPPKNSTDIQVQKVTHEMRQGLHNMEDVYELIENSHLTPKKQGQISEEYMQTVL

As for `CC(=O)OCc1ccco1`, the outcome in assay [1], in assay [2], in assay [3], in assay [4], in assay [5] and in assay [8] was inactive. Besides, the outcome in assay [9], in assay [15], in assay [16] and in assay [19] was inactive. The Potency result in [6], in [7], in assay [10], in assay [11], in assay [12] and in assay [14] was “inactive” each time. The Potency entry in assay [17] and in assay [18] was “inactive” in each case. Moreover, the max response in [13] is 3.13% (inactive) and 20% (inactive).
As to `Nc1ccc(Cl)c(N)c1`, the molecule was classed as inactive in assay [20], in [2], in [3], in [4], in [9] and in assay [15]. The call in assay [16] and in assay [19] was inactive. Besides, the Potency result in assay [6], in [7], in assay [10], in assay [11], in [12] and in [14] was “inactive” in each case. The Potency entry in [17] and in assay [18] was “inactive” throughout.
With `C=C(C)CNCC`, the outcome in assay [20], in assay [2], in assay [3], in [4], in assay [5] and in assay [9] was inactive. Also, the outcome in assay [15], in assay [16] and in assay [19] was inactive. For the same molecule, the Potency entry in [6], in assay [10], in [11], in assay [12], in assay [14] and in [17] was “inactive” throughout. For the same molecule, in assay [18], the Potency entry is “inactive”. In addition, the max response in [13] was 0.995% (inactive) and -23.9% (inactive).
`CCNC(=S)NCC`: the molecule was classed as inactive in assay [20], in [2], in assay [3], in [4], in assay [8] and in [9]. Moreover, the result in assay [15], in assay [16] and in assay [19] was inactive. Moreover, the Potency result in [6], in assay [7], in assay [10], in assay [11], in assay [12] and in assay [14] was “inactive” in each case. In addition, the Potency entry in assay [17] and in assay [18] was “inactive” each time.
As to `Clc1ccccn1`, the result in [20], in [2], in assay [3], in [4], in [9] and in assay [15] was inactive. Also, the outcome in assay [16] and in [19] was inactive. Further, the Potency result in assay [6], in assay [7], in assay [10], in assay [11], in assay [12] and in assay [14] was “inactive” throughout. For the same molecule, the Potency result in assay [17] and in [18] was “inactive” in each case. The max response in assay [13] was 5.77% (inactive) and 7.16% (inactive).
Consider `CC(C)CC(C)O` (configuration not stated), for which the molecule was called inactive in assay [1], in [2], in [3], in assay [4], in [8] and in [9]. For the same molecule, the result in assay [15], in [16] and in assay [19] was inactive. Moreover, the Potency result in assay [6], in assay [7], in assay [10], in assay [11], in [12] and in [14] was “inactive” each time. In addition, the Potency result in [17] and in assay [18] was “inactive” in each case. In addition, in assay [13], the max response is 6.34% (inactive) and 7.03% (inactive).
With `O=C(O)c1ccccc1C(=O)O`, the call in assay [20], in [2], in assay [3], in [4], in assay [9] and in assay [15] was inactive. In addition, the molecule was classed as inactive in assay [16] and in assay [19]. The Potency result in assay [6], in assay [7], in [10], in assay [11], in assay [12] and in assay [14] was “inactive” in each case. Besides, the Potency result in assay [17] and in assay [18] was “inactive” in each case.
As to `CC(=O)CC(C)(C)O`, the molecule was classed as inactive in assay [1], in assay [2], in [3], in [4], in assay [5] and in assay [9]. The result in assay [15], in assay [16] and in assay [19] was inactive. Besides, the Potency entry in assay [6], in assay [10], in assay [11], in assay [12], in assay [14] and in assay [17] was “inactive” in each case. Further, in assay [18], the Potency entry was “inactive”.
As to `Brc1ccc(Br)c(Br)c1`, the molecule was called inactive in [20], in [2], in assay [3], in assay [4], in [9] and in [15]. For the same molecule, the molecule was classed as inactive in [16] and in assay [19]. The Potency entry in assay [6], in assay [7], in assay [11], in [12], in assay [17] and in assay [18] was “inactive” throughout.
Turning to `CCOCC(=O)O`, the molecule was called inactive in [20], in assay [2], in [3], in assay [4], in assay [5] and in assay [9]. In addition, the molecule was called inactive in assay [15], in assay [16] and in assay [19]. Moreover, the Potency result in assay [6], in assay [10], in [11], in [12], in assay [14] and in assay [17] was “inactive” in each case. Further, the Potency result in assay [18] is “inactive”.
Regarding `CC(=O)CCC=C(C)C`, the result in assay [20], in assay [2], in assay [3], in [4], in assay [5] and in [8] was inactive. Further, the result in assay [9], in assay [15], in assay [16] and in [19] was inactive. Besides, the Potency entry in assay [6], in assay [10], in assay [11], in assay [12], in [14] and in assay [17] was “inactive” throughout. In addition, the Potency entry in assay [18] is “inactive”.
With `CCCCCCCCCCO`, the call in [1], in assay [2], in assay [3], in [4], in assay [8] and in assay [9] was inactive. Also, the result in [15], in assay [16] and in assay [19] was inactive. Moreover, the Potency entry in [6], in [7], in [11], in assay [12], in [17] and in assay [18] was “inactive” each time. Also, the Potency in [10] is 24.6 µM (active) and inactive. For the same molecule, the max response in assay [13] is 1.72% (inactive) and 1.45% (inactive).
As to `Cc1ccc([N+](=O)[O-])cc1S(=O)(=O)O`, the outcome in assay [1], in assay [2], in assay [3], in assay [4], in assay [5] and in assay [8] was inactive. Besides, the outcome in assay [9], in assay [15], in [16] and in assay [19] was inactive. The Potency entry in assay [6], in assay [10], in [11], in assay [12], in assay [14] and in [17] was “inactive” throughout. Also, in assay [18], the Potency entry is “inactive”.
